Shiga inhibitor – inhibitors of Shiga toxin in Vero cells | inhibition, % at 38.7 µM | 290,000 tested, 9.2% active | Vero cells, Shiga toxin protein synthesis inhibition reporter; in the data active = inhibition mostly above about 28%, no sharp cut-off; inactive = mostly below about 43%; note: 0% is about no effect
Cycloheximide cs – counter-screen for Shiga toxin inhibitors: cycloheximide protein synthesis inhibition | cell reporter, cycloheximide protein synthesis inhibition counterscreen | max response, % | 300,000 tested, 12% active | AID 2314; in the data active = max response mostly above about 13%, no sharp cut-off; inactive = mostly below about 14%; note: read at 38.3 µM for the half of the compounds with a filed dose; 0% is about no effect
AmpC detergent – blocks E. coli AmpC beta-lactamase in detergent assay; P00811; AmpC hydrolysis of nitrocefin, absorbance 480 nm, 0.01% Triton; Potency, µM (top dose mostly 114 µM), inactives show top-dose activity change, negative = inhibition, hits mostly inhibitors; 370,000 tested, 0.041% active; AID 485294;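 note: potency is the fitted concentration of half-maximal effect; 0% = no-compound wells and -100% = no-enzyme wells; nearly all actives have a fitted effect of over 25% in size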
Target sequence (P00811 whole entry, looked up): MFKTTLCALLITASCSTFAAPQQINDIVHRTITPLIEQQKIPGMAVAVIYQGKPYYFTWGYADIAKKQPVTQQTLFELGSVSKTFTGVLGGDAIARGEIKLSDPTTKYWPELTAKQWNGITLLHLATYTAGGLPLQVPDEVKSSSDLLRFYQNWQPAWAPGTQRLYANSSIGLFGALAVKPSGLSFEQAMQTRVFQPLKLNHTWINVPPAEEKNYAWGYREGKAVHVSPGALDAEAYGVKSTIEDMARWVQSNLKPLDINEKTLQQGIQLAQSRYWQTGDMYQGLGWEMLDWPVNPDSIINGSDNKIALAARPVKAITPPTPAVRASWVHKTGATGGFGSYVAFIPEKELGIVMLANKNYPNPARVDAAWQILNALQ
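AmpC (5.3 nM in the dispensed reagent) in 20 mM phosphate pH 7.0 with 0.01% (detergent screen) or 0.0001% Triton X-100 was preincubated with compounds for 15 min at room temperature. Nitrocefin was then added from an 800 uM solution, and hydrolysis was followed at 480 nm.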
AmpC no deterg – inhibitors of E. coli AmpC beta-lactamase without detergent; P00811; AmpC nitrocefin hydrolysis, absorbance 480 nm, 0.0001% Triton; Potency, µM (highest dose often 57.1 µM), inactives show top-dose activity change, negative = inhibition, hits mostly inhibitors; 330,000 tested, 0.52% active; AID 485341;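 note: potency is the fitted concentration of half-maximal effect; plate controls were no compound for no effect and no enzyme for full effect; nearly all actives have a fitted effect of over 20% in size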
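20 mM phosphate pH 7.0 + 0.01% (detergent screen) or 0.0001% Triton X-100; 5.3 nM AmpC reagent; cpd preinc 15 min RT; nitrocefin (800 uM stock) to start; A480 q20 s × 4 min; Activity was normalised to no-enzyme and no-compound control wells.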
NS1 function inh – influenza NS1 inhibition; 270,000 tested, 0.4% active; AID 2326; Potency, µM (top dose mostly 46.1 µM), inactives show at the top dose activity, positive = more growth; calls by dose curve; note: potency is the fitted concentration of half-maximal effect; actives are rising curves; nearly all actives have a fitted effect of over 50% in size
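A cell-based growth assay was used: compounds that relieve NS1-induced slow growth of budding yeast raise OD600. Assay medium was yeast nitrogen base with ammonium sulphate and -URA supplement, pH 6.0, with 2% galactose.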
The depositor's hits bear a star; ? = inconclusive; . = no result given. The entries come from a sample that favours hits as a whole. Unless noted, calls come from the whole dose curve; as a rule, active = well fitted curve in the direction sought with a large enough effect; inconclusive = small, poorly fitted or top-dose-only effect, or another doubt; inactive = no such curve, though single readings can be large; an effect the other way counts as inactive or inconclusive.

SMILES	Shiga inhibitor	Cycloheximide cs	AmpC detergent	AmpC no deterg	NS1 function inh
CC(C)(C)c1nnc(NC(=O)Nc2ccc(Cl)cc2)s1	29*	15	2%	-33%	1%
O=c1cccc2n1Cc1cc3ccccc3nc1-2	38*	39*	-5%	-52%	-12%
Cc1ccc(-c2nc3ccccc3o2)cc1NC(=S)NC(=O)/C=C/c1ccco1	-6	14	?	52%	22%
CC(C)(C)C(=O)Nc1c2c(nn1-c1ccccc1)CSC2	2	14	-8%	-18%	?
COCc1c(C(=O)N/N=C(/C)c2ccc(OCc3ccccc3)cc2)nnn1-c1nonc1N	97*	23*	-10%	-18%	-14%
Cc1cc(C=C2C(=O)c3ccccc3C2=O)c(C)n1-c1ccccc1	118*	51*	-4%	-33%	17%
Oc1ccc(-c2nnc(SCC3CCCCC3)o2)cc1	82*	22*	-18%	-6%	-13%
COc1ccc(C)cc1NC(=O)c1cc2c(=O)n3cccc(C)c3nc2s1	.	.	-8%	.	.
COc1ccccc1OC(=O)Nc1ccc(Cl)cc1	58*	32*	-18%	-10%	-3%
COc1ccc(C2=NN(C(N)=S)C(c3ccco3)C2)cc1 (stereo not given)	27	20*	8%	-30%	.
Cc1nnc(SCc2ccc(F)cc2)s1	55*	28*	-10%	-9%	-54%
CCOc1cc(/C=N/NC(=O)c2ccc(-c3csc(Nc4ccc(C)cc4)n3)cc2)ccc1OCC(=O)O	10	10	-2%	1.4µM*	.
CN(c1ccccc1)c1ncnc2c1cnn2C	.	.	5%	.	.
N#CC(C(=S)Nc1ccccc1)c1nc2ccccc2[nH]1 (stereo not given)	25	19*	-8%	-43%	6%
CCOC(=O)c1cnc(Nc2nc3ccccc3o2)nc1C	68*	36*	8%	-17%	8%
CN(CC(=O)Nc1ccc(Cl)cc1F)C1=NS(=O)(=O)c2ccccc21	.	.	.	-20%	.
C/C(=N\NC(=O)CSc1nc2ccccc2o1)c1cccc(O)c1	18	2	2%	-33%	1%
CCc1ccc(C2(C)SC(NC(C)=O)=NN2C(C)=O)cc1 (stereo not given)	-19	-2	1%	28%	?
N#Cc1nc(-c2ccc(F)cc2)oc1NCc1cccc2c1OCO2	46	34*	-10%	-19%	-2%
Cc1ccc(C(=O)CSc2nnnn2-c2ccccc2)o1	49*	25	2%	-33%	.
c1ccc(N/N=C(\Cc2nc3ccccc3[nH]2)c2ccccc2)cc1	48*	52*	-7%	-31%	3%
CCOC(=O)c1ccccc1NC(=O)Nc1cc2c(cc1N1CCCCC1)n(C)c(=O)n2C	.	.	-4%	.	.
Cc1cc(C)c(-c2cc(C(=O)Nc3cc(C)ccc3C)[nH]n2)c(O)c1	-3	-6	-1%	-31%	6%
CCOC(=O)c1ccc2nc(CCC(=O)N[C@H](C(=O)OC)C(C)C)c(=O)n(CC)c2c1	15	5	-3%	98%	.
CC(NC(=O)C1CCCN(S(=O)(=O)c2cccs2)C1)c1ccccc1 (stereo not given)	14	8	-3%	3.2µM*	-9%
SMILES	Shiga inhibitor	Cycloheximide cs	AmpC detergent	AmpC no deterg	NS1 function inh
O=C1NC2(Nc3ccccc31)C(=O)Nc1ccccc12 (stereo not given)	59*	24*	?	-31%	?
O/N=C/c1cn(-c2ccc(Cl)cc2)nn1	49	37*	-8%	-11%	.
COc1ccc(C(=O)O)cc1S(=O)(=O)Nc1ccccc1-c1ccccc1	23	-2	-4%	-15%	8%
O=C(COn1nnc2ccccc21)NCC1CCCCC1	89	28*	?	-24%	-1%
Cn1c(N)c(C(=O)CSc2nnc(C3CC3)n2N)c(=O)n(C)c1=O	.	.	-1%	-2%	.
COC(=O)c1ccccc1NC(=O)CCCn1c(C)c2cnn(-c3ccccc3)c(=O)c2c1C	.	.	23%	.	.
Cc1cc(C)n(-c2ccc(N3CCOCC3)nn2)n1	57*	33*	0%	-18%	2%
Oc1c(CN2CCCCC2)cc(COCc2ccccc2)c2cccnc12	34	17*	?	2%	-84%
O=C(Nc1cccnc1)Nc1cc(Cl)cc(Cl)c1	-1	1	2%	-15%	-4%
O=c1ccnc(S/C=C/c2ccccc2)[nH]1	23	35*	-4%	-18%	-34%
